Reference: ChEMBL document CHEMBL3988442, “University of Dundee, Small-Polar-MMV Screening Library” (2021)
For some of these results: Results with a measured potency or affinity are listed apart.

Experiments:
Set-up in all cases: scale not given: direction of the effect not stated beside the values
[1] = biological target: Protein translocase subunit SecA (Escherichia coli (strain K12)) (UniProt P10408); assay: Assay to Identify E. coli SecA ATPase Inhibitors; assay type: functional; conditions: 30 µM
[2] = biological target: T1, Ubiquitin-activating enzyme e1, putative (Leishmania donovani (strain BPK282A1)) (UniProt E9BSI1); assay: Leishmania donovani Ubiquitin Activating Enzyme (LdE1); assay type: functional; conditions: 30 µM
T1 sequence (whole entry): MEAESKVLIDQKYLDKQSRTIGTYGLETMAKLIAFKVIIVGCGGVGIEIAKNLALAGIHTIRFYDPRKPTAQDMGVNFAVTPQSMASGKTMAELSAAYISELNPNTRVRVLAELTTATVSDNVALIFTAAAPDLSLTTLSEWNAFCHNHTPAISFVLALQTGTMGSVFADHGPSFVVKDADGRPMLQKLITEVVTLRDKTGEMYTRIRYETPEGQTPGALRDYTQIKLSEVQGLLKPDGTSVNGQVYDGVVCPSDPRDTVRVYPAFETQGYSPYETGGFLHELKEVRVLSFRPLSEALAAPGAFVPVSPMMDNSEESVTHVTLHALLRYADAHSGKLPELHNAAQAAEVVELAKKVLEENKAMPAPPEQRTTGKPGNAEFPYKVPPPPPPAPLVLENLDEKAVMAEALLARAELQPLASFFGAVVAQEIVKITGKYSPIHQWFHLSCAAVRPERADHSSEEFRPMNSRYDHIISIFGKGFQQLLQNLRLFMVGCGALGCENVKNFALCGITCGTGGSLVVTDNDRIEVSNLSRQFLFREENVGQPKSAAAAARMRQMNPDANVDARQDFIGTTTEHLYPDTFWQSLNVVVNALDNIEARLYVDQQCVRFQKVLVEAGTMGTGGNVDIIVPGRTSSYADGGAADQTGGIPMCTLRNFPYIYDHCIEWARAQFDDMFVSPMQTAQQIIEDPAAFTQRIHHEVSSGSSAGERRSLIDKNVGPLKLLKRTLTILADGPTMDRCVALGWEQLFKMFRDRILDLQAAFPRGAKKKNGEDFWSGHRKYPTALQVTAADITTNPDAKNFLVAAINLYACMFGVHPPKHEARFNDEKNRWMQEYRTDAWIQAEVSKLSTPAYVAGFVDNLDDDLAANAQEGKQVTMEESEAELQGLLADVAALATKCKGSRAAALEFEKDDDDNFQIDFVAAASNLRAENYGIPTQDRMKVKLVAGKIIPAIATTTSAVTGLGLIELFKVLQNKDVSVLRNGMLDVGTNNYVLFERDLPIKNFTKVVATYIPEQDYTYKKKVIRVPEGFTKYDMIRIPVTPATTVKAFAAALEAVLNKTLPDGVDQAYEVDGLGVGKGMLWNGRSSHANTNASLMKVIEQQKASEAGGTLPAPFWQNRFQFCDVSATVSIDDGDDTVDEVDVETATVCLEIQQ

[3] = biological target: T2, Aspartate--tRNA(Asp/Asn) ligase (Mycobacterium tuberculosis (strain ATCC 25618 / H37Rv)) (UniProt P9WFW3); assay: Assay for Asp RNA synthetase-1 from Mycobacterium tuberculosis; assay type: functional; conditions: 30 µM; further: in the data most compounds retested in dose-response had high values
T2 sequence (whole entry): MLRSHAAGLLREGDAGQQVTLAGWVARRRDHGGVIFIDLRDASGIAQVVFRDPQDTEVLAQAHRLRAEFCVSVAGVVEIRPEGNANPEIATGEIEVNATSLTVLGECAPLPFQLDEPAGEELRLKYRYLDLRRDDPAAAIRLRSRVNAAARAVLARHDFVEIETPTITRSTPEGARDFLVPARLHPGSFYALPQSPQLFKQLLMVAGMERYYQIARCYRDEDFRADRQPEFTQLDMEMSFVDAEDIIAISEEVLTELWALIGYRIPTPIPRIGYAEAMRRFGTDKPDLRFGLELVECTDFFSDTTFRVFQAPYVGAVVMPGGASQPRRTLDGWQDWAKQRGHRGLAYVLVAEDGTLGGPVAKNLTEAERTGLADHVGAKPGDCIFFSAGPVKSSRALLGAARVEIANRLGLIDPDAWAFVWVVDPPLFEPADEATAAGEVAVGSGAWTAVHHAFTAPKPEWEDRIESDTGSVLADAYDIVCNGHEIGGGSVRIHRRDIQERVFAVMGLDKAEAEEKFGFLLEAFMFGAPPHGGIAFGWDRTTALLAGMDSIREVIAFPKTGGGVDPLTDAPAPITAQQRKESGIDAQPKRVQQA

[4] = biological target: AMP-activated protein kinase, AMPK (Homo sapiens) (UniProt P54646+O43741+P54619+Q9UGJ0+Q9Y478+Q13131+Q9UGI9); assay: AMP-dependent Kinase enzyme assay. An in vitro enzyme assay that detects ADP turnover that is directly proportional to AMPK activity. This uses naive AMPK that is activated during the assay with MK-8722; assay type: functional; conditions: 30 µM
[5] = biological target: Sialic acid-binding Ig-like lectin 9 (Homo sapiens) (UniProt Q9Y336); assay: Hs-Siglec9 ALPHAscreen SOP 20170721; conditions: 10 µM
Trypanosoma cruzi = assay: Trypanosoma cruzi phosphomannomutase and mannose-1-phosphate guanylyltransferase assay; assay type: functional; conditions: 10 µM
[6] = biological target: T3, Arginase-2, mitochondrial (Homo sapiens) (UniProt P78540); assay: in vitro enzyme assay to detect the production of urea directly proportional to the activity of Arginase II; assay type: functional; conditions: 33.3 µM; further: in the data most compounds retested in dose-response had high values
T3 sequence (whole entry): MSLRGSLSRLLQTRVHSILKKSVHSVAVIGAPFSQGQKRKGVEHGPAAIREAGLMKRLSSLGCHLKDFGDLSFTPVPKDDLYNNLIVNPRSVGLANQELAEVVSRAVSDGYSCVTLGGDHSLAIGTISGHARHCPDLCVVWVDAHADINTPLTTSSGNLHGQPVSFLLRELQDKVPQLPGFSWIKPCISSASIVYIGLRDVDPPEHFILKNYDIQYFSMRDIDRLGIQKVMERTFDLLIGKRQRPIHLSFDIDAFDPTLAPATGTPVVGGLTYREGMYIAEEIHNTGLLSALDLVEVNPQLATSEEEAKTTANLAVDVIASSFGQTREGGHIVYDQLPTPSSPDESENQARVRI

[7] = biological target: T4, Proteasome subunit beta (Trypanosoma cruzi) (UniProt O96673); assay: Trypanosoma cruzi proteasome chymotrypsin-like activity (TcProtChymo) assay.; further: in the data most compounds retested in dose-response had high values; assay type: functional; conditions: 9.37 µM
T4 sequence (whole entry): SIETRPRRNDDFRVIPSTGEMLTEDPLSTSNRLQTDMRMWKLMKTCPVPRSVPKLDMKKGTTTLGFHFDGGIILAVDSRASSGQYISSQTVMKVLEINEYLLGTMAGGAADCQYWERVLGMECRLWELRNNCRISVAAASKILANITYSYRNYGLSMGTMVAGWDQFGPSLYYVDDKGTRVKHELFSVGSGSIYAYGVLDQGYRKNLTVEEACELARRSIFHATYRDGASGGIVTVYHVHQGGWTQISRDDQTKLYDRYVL

Homo sapiens = species: Homo sapiens; assay: To identify inhibition of the IFN signalling (Jak-Stat) pathway via expression of an eGFP reporter gene under the control of an IFN-stimulated response element (ISRE) containing MxA promoter.; assay type: functional; conditions: 30 µM
[8] = biological target: Shiga toxin 2 (Escherichia coli O157:H7) (UniProt P09385+P09386); assay: E. coli 0.157:H7 Shiga Toxin SOP - stx2 screening assay; assay type: functional; conditions: 30 µM
[9] = biological target: T5, Tyrosyl-tRNA synthetase, putative (Trypanosoma cruzi (strain CL Brener)) (UniProt Q4DSP6); assay: Trypanosoma cruzi tyrosyl tRNA synthetase (TcYRS) _High Tyrosine SOP; assay type: functional; conditions: 30 µM; further: in the data most compounds retested in dose-response had high values
T5 sequence (whole entry): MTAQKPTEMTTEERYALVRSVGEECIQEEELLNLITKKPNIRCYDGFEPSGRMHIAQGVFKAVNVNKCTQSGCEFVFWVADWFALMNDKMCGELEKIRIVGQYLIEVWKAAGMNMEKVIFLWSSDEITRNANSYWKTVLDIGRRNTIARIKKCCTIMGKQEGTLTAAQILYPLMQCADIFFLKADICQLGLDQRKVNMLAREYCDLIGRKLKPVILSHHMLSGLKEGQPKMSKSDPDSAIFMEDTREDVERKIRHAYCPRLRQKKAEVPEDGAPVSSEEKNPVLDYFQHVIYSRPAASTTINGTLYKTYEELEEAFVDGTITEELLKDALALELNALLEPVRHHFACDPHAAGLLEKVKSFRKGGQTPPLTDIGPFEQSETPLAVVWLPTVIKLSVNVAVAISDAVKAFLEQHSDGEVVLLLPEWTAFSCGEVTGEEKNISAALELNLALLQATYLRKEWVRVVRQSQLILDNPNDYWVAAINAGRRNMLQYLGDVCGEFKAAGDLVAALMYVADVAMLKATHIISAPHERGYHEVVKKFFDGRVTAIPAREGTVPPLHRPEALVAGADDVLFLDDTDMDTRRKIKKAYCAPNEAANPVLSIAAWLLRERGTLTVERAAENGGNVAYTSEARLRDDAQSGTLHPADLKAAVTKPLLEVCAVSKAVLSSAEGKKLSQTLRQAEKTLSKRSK

[10] = biological target: T5, Tyrosyl-tRNA synthetase, putative (Trypanosoma cruzi (strain CL Brener)); assay: Trypanosoma cruzi tyrosyl tRNA synthetase (TcYRS) SOP; assay type: functional; conditions: 30 µM
[11] = biological target: Chromo domain-containing protein 1 (Saccharomyces cerevisiae (strain ATCC 204508 / S288c) (Baker's yeast)) (UniProt P32657); assay: ScCHD-1 Enzyme Inhibition Assay; assay type: functional; conditions: 30 µM; further: in the data most compounds retested in dose-response had high values
Chain of Chromo domain-containing protein 1 (Saccharomyces cerevisiae (strain ATCC 204508 / S288c) (Baker's yeast)) (P32657 whole entry, the tested form may be a part): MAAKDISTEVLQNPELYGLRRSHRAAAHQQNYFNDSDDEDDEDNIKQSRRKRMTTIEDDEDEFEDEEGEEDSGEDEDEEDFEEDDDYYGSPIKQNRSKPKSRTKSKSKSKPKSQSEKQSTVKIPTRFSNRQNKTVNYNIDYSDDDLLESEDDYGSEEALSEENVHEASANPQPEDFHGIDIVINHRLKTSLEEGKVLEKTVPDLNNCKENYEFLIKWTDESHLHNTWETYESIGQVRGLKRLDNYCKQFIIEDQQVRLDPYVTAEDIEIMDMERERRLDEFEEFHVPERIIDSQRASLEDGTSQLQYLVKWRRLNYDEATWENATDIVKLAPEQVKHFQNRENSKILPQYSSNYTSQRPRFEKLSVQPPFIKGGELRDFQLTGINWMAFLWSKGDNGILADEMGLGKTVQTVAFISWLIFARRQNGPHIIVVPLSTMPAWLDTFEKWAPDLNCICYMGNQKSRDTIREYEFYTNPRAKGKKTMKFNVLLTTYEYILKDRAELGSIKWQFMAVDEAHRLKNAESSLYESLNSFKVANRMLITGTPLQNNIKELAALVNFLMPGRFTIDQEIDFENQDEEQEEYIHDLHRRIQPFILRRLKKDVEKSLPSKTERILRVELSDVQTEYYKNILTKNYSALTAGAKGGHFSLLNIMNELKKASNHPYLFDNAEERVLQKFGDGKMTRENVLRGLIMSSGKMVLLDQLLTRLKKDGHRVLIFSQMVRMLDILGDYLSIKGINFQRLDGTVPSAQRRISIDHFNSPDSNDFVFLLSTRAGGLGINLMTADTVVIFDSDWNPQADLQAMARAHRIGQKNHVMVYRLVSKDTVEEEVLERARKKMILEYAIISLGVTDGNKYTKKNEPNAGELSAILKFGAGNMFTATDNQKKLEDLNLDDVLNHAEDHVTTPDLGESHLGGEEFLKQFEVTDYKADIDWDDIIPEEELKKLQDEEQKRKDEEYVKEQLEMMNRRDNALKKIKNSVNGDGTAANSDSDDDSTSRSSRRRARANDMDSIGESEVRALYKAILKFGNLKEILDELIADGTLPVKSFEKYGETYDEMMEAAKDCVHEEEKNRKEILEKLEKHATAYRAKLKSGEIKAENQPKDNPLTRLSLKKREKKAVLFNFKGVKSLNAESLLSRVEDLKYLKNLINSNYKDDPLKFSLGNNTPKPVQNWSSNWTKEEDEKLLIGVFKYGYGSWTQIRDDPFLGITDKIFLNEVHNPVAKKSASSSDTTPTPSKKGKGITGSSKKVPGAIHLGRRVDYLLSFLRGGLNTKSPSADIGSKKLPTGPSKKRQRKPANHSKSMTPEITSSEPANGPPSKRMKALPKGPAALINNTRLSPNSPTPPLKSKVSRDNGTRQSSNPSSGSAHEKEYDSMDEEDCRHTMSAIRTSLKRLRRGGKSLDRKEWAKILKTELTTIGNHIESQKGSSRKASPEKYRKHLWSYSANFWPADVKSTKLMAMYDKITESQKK

Chain of Protein translocase subunit SecA (Escherichia coli (strain K12)) (P10408 whole entry): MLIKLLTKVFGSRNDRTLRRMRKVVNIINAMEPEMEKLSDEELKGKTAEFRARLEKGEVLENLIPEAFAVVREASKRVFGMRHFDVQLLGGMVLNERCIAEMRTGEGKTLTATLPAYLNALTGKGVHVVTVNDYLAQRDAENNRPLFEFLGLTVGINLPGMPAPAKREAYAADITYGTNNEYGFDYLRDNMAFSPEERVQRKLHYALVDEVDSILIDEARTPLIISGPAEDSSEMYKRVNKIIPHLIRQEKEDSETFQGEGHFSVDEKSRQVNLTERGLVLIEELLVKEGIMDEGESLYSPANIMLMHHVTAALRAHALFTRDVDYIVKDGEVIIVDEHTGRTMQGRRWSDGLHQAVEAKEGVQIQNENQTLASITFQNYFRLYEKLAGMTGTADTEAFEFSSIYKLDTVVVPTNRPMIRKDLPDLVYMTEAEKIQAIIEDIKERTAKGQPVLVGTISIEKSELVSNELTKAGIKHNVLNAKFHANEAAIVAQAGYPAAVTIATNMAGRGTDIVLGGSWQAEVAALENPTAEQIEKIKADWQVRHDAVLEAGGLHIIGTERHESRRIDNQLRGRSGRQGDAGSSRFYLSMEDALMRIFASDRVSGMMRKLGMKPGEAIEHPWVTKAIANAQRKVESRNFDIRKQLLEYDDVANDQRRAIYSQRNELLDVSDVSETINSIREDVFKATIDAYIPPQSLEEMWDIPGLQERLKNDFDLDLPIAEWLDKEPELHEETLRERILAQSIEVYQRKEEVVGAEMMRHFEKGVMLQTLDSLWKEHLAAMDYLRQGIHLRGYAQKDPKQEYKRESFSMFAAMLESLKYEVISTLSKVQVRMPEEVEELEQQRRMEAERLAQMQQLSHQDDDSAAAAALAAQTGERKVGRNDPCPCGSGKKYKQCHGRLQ
Chain of Sialic acid-binding Ig-like lectin 9 (Homo sapiens) (Q9Y336 whole entry): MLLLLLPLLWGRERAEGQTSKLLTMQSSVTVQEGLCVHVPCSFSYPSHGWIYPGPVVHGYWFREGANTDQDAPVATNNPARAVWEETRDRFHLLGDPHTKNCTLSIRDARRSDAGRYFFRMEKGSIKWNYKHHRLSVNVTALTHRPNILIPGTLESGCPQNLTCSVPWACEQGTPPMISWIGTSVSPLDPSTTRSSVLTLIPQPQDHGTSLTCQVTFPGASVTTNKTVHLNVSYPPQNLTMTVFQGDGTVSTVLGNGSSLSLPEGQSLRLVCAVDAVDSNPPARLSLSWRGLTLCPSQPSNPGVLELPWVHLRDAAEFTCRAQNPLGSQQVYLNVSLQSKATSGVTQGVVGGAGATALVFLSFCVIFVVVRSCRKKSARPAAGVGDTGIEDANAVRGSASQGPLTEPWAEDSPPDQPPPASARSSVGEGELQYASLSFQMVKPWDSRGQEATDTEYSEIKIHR

Row | Structure (SMILES) | Percent Effect [1] [%] | Percent Effect [2] [%] | Percent Effect [3] [%] | Percent Effect [4] [%] | Percent Effect [5] [%] | Percent Effect (Trypanosoma cruzi) [%] | Percent Effect [6] [%] | Percent Effect [7] [%] | Percent Effect (Homo sapiens) [%] | Percent Effect [8] [%] | Percent Effect [9] [%] | Percent Effect [10] [%] | Percent Effect [11] [%]
1 | CC(C)(C)n1cc(C2=CCN(CCc3ccccc3)CC2)cn1 | 0.726 | 1.39 | -2.65 | -7.35 | -1.87 | 5.93 | 24.3 | 14.7 | 11.7 | -75.6 | 6.32 | 12.8 | -5.1
2 | c1ccc(CO[C@H]2CO[C@@]3(CCN(Cc4ccoc4)C3)C2)nc1 | -1.82 | 14.7 | 2.15 | 3.34 | 5.22 | -1.38 | -7.57 | 10.2 | -27.8 | -30.9 | -1.06 | 12.8 | -9.15
3 | CC(Cn1cccn1)NCc1nc(-c2cccs2)no1 (stereo not given) | -4.32 | 5.26 | -3.4 | -6.35 | 2.35 | 3.08 | -2.88 | 5.67 | -9.95 | 4.43 | 4.43 | 16.1 | -2.61
4 | CN1CCC2(CC1)CNC(=O)c1ccccc1O2 | -3.91 | 6.76 | -2.4 | 13.4 | 4.99 | -5.34 | 0.232 | 10.3 | 1.44 | 12.6 | 6.45 | 6.49 | -6.62
5 | Cc1cc(CC(=O)N2CCN(CC3CC3)[C@@H]3CS(=O)(=O)C[C@@H]32)ccc1F | -1.82 | 6.94 | 3.29 | 35.7 | -0.65 | 0.0972 | 3.53 | 7.02 | -1.41 | 1.5 | 7.37 | -15.4 | -3.03
6 | CN(C)c1ncc2c(n1)C1(CCN(CC3CC3)C1)COC2 (stereo not given) | 2.42 | 0 | 0.342 | 0.164 | 8.71 | -4.37 | 0.798 | 13.1 | -7.22 | -16.3 | 7.29 | 11.1 | -5.42
7 | COc1cc(CNCC(O)c2ccc(F)c(F)c2)cc2c1OCO2 (stereo not given) | -2.52 | 13.5 | 1.66 | 1.05 | 3.77 | -6.41 | 0.185 | 18.1 | 17.8 | -9.43 | 7.92 | 13.4 | -5.65
8 | CCCN1CCN(Cc2nccn2CC)C(C)C1 (stereo not given) | -1.91 | 13.5 | 1.06 | -5.87 | -10.4 | -2.54 | -1.67 | 8.54 | 32.2 | -11.5 | 8.91 | 8.54 | -3.53
9 | c1cncc(CN2CC[C@H]3O[C@@H](COCC4CC4)CC[C@H]32)c1 | -2.96 | -2.67 | -5.28 | 10.2 | 2.62 | -0.591 | 7.23 | -2.38 | 8.64 | -10.9 | 4.25 | 6.41 | 3.34
10 | Cc1cccc(CN2CC[C@@H]3[C@@H]2CCN3C(=O)c2cnoc2C)n1 | -3.21 | 10.8 | -2.46 | -5.71 | -1.95 | 5.27 | 34.2 | 10.7 | 7.71 | 5.3 | 3.96 | 15.8 | -1.59
